KCNQ2 inh – rat KCNQ2 potassium channel inhibitors, primary screen, cell-based, CHO-K1, FluxOR thallium flux, B-score. 1.1% of 310,000 active. B-score at 10 µM. Potassium voltage-gated channel subfamily KQT member 2 (Rattus norvegicus), O88943. 20 min; active compounds read low. AID 2156, 2009;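 active means fluorescence ratio B-score at most minus 3 library SDs, with starting brightness B-score within 2 library SDs, cut at about -5.5 in these data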
KCNQ2 enhance – potentiators of rat KCNQ2 potassium channel | CHO-K1 KCNQ2, FluxOR thallium flux fluorescence; active compounds read high | B-score at 10 µM | 0.54% of 310,000 active | AID 2239, 2010;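 active means fluorescence ratio B-score at least 3 SD of library B-scores, with initial fluorescence B-score within 3 of them, cut at about 5.3 in these data; same plate scores as AID 2156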;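 further: B-score of peak minus minimum over baseline fluorescence ratio after K+ and Tl+ stimulus; positive B-score means potentiation of KCNQ2 with more thallium influx and brighter signal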
An asterisk follows results filed as active; i = inactive; · = no result given. Rows were chosen to be rich in hits. Some 1.6% of all compounds tested hit in one or more screens of this group.

SMILES	KCNQ2 inh	KCNQ2 enhance
COc1cccc(N(C(C)=O)C2=NCCCS2)c1	i	0.41
CN1C(=O)NC(=O)[C@]2(Cc3ccccc3N3CCN(c4ccccc4)CC32)C1=O (some centres undefined)	i	·
CCOP(=O)(OCC)C(NC(=O)c1cccc(C)c1)C(Cl)(Cl)Cl (centres undefined)	i	0.7
COc1ccc(CCNCc2ccccc2)cc1	i	1.3
CCOC(=O)C1CCCN(c2ccc([N+](=O)[O-])c3nonc23)C1 (centres undefined)	i	·
COc1cc(/C=C/[N+](=O)[O-])ccc1OC(=O)c1cccnc1	i	·
O=[N+]([O-])c1cccc(NP(=O)(Oc2ccccc2)Oc2ccccc2)c1	i	·
COC(=O)c1cccc(NC(=O)N2C[C@H]3C[C@@H](C2)c2cccc(=O)n2C3)c1	i	0.02
Clc1ccc(COC(Cn2ccnc2)c2ccc(Cl)cc2Cl)cc1 (centres undefined)	-8.3*	-8.3
O=C(O)c1cccc(NC(=O)N2C[C@H]3C[C@@H](C2)c2cccc(=O)n2C3)c1	i	0.11
Cc1ccc2[nH]c(C)c(CCNCc3ccco3)c2c1	i	0.72
CCCCn1c(=O)c(C(=O)NCc2ccccc2OC)c(O)c2ccccc21	-6.2*	-6.2
Cc1ccc(-c2cc(-c3ccc(C)cc3)[n+](-c3ccc(C(=O)O)cc3)c(-c3ccc(C)cc3)c2)cc1	i	0.83
O=C(O)CCn1cc(C=C2C(=O)NC(=O)NC2=O)c(-c2cc3ccccc3oc2=O)n1	i	·
O=C(CCCc1ccccc1)NCCc1cnc[nH]1	i	·
Cc1cc(OCCN2CC2)c2ccccc2n1	i	·
CC[n+]1c(/C=C/C=C/c2ccc(N(C)C)cc2)sc2ccccc21	-7.9*	-7.9
FC(F)=C(F)CCSc1ncn[nH]1	i	·
O=C1NC(=O)N(c2ccccc2)C(=O)/C1=C/c1coc2ccc(O)cc2c1=O	-7.1*	-7.1
CC1CCN(CCc2nc3ccccc3[nH]2)CC1	i	·
COC(=O)C1=CO[C@@H](C)[C@@H]2CN(CCc3c[nH]c4ccccc34)CC[C@H]12	i	·
C/C1=C\[C@@H](C)C/C=C/[C@H]2[C@@H]3O[C@]3(C)[C@@H](C)[C@H]3[C@H](Cc4c[nH]c5ccccc45)NC(=O)[C@]32C(=O)/C=C/C(=O)[C@@H]1O	i	8.3*
O=c1cccc2n1CC1CC2CN(Cc2c(F)cccc2Cl)C1 (centres undefined)	i	0.97
Cn1cnc(CCN)c1	i	0.59
O=C1NC(=O)N(c2ccc(Cl)cc2)C(=O)/C1=C/c1coc2ccc(O)cc2c1=O	i	·
SMILES	KCNQ2 inh	KCNQ2 enhance
Clc1cccc(CNCCc2ccc3c(c2)OCO3)c1	i	·
O=C1NC(=O)C(=Cc2coc3ccc(O)cc3c2=O)C(=O)N1	-5.8*	-5.8
COc1ccc(OC)c(NP(=O)(Oc2ccc(Cl)cc2)Oc2ccc(Cl)cc2)c1	-6.1*	-6.1
O=c1[nH]c(O)c(/C=C2\C=Nc3ccc(OCc4ccccc4)cc32)c(=O)[nH]1	i	·
Cc1nc2ccccc2c(=O)n1-c1ccc(Br)cc1[N+](=O)[O-]	i	7.4*
CCOc1ccc(-c2cc(C)[n+](CCc3ccc(OC)c(OC)c3)c(-c3ccc(OCC)cc3)c2)cc1	-5.8*	-5.8
c1ccc(-c2ccc(-c3n(-c4ccccn4)c4ccccc4[n+]3-c3ccccn3)cc2)cc1	-7.7*	-7.7
C[N+](C)(N)CCOC(=O)C(O)(c1ccccc1)C1CCCCC1 (centres undefined)	i	·
Fc1ccc(C2=CCN(C(c3ccc(Cl)cc3)c3nnnn3Cc3ccccc3)CC2)cc1 (centres undefined)	i	·
O=P(NC(c1ccccc1)c1ccccc1)(Oc1ccccc1)Oc1ccccc1	-5.9*	-5.9
CCCCn1c(O)c(C(C)=Nc2ccc(C(=O)O)cc2)c(=O)[nH]c1=O	i	5.6*
CC(C)Oc1ccc(C2(C#N)CC[N+](C)(C)CC2)cc1	i	·
Cn1c(O)c(C(=Nc2ccccc2)SCc2ccc(Cl)cc2)c(=O)n(C)c1=O	i	·
O=C1NC(=O)[C@]2(Cc3ccccc3N3CCN(c4ccccc4)CC32)C(=O)N1Cc1ccccc1 (some centres undefined)	-5.7*	-5.7
COC(=O)C1=C(c2cccc(OC)c2OC)C[C@@H]2CC[C@H]1N2C(=O)NCc1cccc2ccccc12	-6.8*	-6.8
COc1ccc(CNCCc2ccccc2F)c(OC)c1C	i	0.26
CN(CC(=O)Nc1ccccc1-c1ccccc1)C1CCCCC1	-6.4*	-6.4
COc1ccc(-c2n(-c3ccccn3)c3ccccc3[n+]2-c2ccccn2)cc1	i	·
CCCCNC(=O)c1c(N)n(CCCOC)c2nc3ccccc3nc12	-8.5*	-8.5
C[C@]12CC(=O)CC1CCC1C2CC[C@@]2(C)C1CC[C@@H]2O (some centres undefined)	i	0.79
COP(=O)(/C=C(\Cl)c1ccccc1)/C=C(\Cl)c1ccccc1	i	·
CCOC(=O)c1c(NC(=O)C(c2ccccc2)c2ccccc2)sc2c1C1CCN2CC1	-7.2*	-7.2
COc1ccc(C(CNC(=O)CCc2ccsc2)N(C)C)cc1 (centres undefined)	i	1.1
COc1ccc(OC)c(NP(=O)(Oc2ccccc2)Oc2ccccc2)c1	i	0.02
COC(=O)C(Cc1ccc(N(CCCl)CCCl)cc1)N=Cc1ccccc1O (centres undefined)	i	2
SMILES	KCNQ2 inh	KCNQ2 enhance
COC(=O)C1=C(c2ccccc2)C[C@@H]2CC[C@H]1N2C(=O)N1CCCC1	i	0.89
CCC(C)N1C(=O)/C(=C/c2ccc3c(c2)CCN3CCCCl)C(=O)NC1=S (centres undefined)	i	0.01
COc1ccc(C)cc1NC1=NCCCS1	i	·
C#CC1(OC(=O)c2ccccc2)CC(C)N(C)CC1C (centres undefined)	i	·
O=C(c1cccs1)c1cn(Cc2ccccc2Cl)c2ccccc12	-7.3*	-7.3
Clc1cnc(Oc2ccc(Oc3ncc(Cl)cc3Cl)cc2)c(Cl)c1	-5.6*	-5.6
CCCCCn1c(=O)c(C(=O)NCCc2ccccc2)c(O)c2ccccc21	i	·

High-throughput results from PubChem BioAssay.
